Pf growth 96h: Primary qHTS for delayed death inhibitors of the malarial parasite plastid, 96 hour incubation. P. falciparum luciferase reporter growth, 96 h. Potency, µM (series often up to 28.7 µM), without a hit: at the top dose activity change, negative = inhibition, usual class: inhibitors. 320,000 tested, 6.9% active. AID 504834, 2011; note: potency is the fitted concentration of half-maximal effect; % is set by controls: 0 for no effect and ±100 for the full control effect
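Compounds incubated with erythrocytes infected by luciferase-expressing P. falciparum (2% hematocrit, 0.05% parasitemia final) for 96 hours, 37 C in 5% CO2. Growth inhibition scored as decreased luciferase luminescence.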
NS1 inh: qHTS Assay for Inhibitors of Influenza NS1 Protein Function; Potency, µM (doses to about 46.1 µM), without a hit: top-dose activity, positive = more growth; 270,000 tested, 0.4% active; calls by dose curve; note: potency is the fitted concentration of half-maximal effect; actives are rising curves; nearly all actives have a fitted effect of over 50% in size
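Compounds were scored for reversing the slow growth caused by influenza A NS1 in S. cerevisiae, measured by optical density at 600 nm. Assay medium contained 2% galactose at pH 6.0; NS1-free yeast of the same strain were the positive control.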
CHX counter: Cycloheximide Counterscreen for Small Molecule Inhibitors of Shiga Toxin; cell reporter, cycloheximide protein synthesis inhibition counterscreen; max response, %; 300,000 tested, 12% active; AID 2314, 2010; in the data active = max response mostly above about 13%, no sharp cut-off; inactive = mostly below about 14%; note: read at 38.3 µM for the half of the compounds with a filed dose; 0% is about no effect
Shiga toxin inh: A qHTS for Small Molecule Inhibitors of Shiga Toxin; Vero cells, Shiga toxin protein synthesis inhibition reporter; inhibition, % at 38.7 µM; 290,000 tested, 9.2% active; AID 2315, 2010; in the data active = inhibition mostly above about 28%, no sharp cut-off; inactive = mostly below about 43%; note: 0% is about no effect
Pf growth 48h: Primary qHTS for delayed death inhibitors of the malarial parasite plastid, 48 hour incubation; Potency, µM (highest dose often 28.7 µM), without a hit: top-dose activity change, negative = inhibition, hits mostly inhibitors; 310,000 tested, 5.9% active; P. falciparum luciferase growth in erythrocytes, 48 h; note: potency is the fitted concentration of half-maximal effect; % is set by controls: 0 for no effect and ±100 for the full control effect
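Cell-based growth assay: transgenic P. falciparum expressing firefly luciferase, cultured in red cells within RPMI 1640 containing 0.5% w/v Albumax, 24 mM bicarbonate and gentamycin. A drop in luciferase activity indicates inhibition.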
* marks the source's active call; other numbers are inactive results; ? = inconclusive; . = no result shown; + = active, no number; [ ] = another dose, or the depositor's remark. Rows were chosen to be rich in hits. Some 21% of all compounds tested hit in one or more screens of this group. Unless noted, calls come from the whole dose curve; as a rule, active = well fitted inhibition curve with a large enough effect; inconclusive = small, poorly fitted or top-dose-only effect, or another doubt; inactive = no such curve, though single readings can be large or run the other way.

SMILES	Pf growth 96h	NS1 inh	CHX counter	Shiga toxin inh	Pf growth 48h
CCOC(=O)C1CCCN(Cc2ccc(OCc3ccccc3)cc2)C1 (centres undefined)	?	0.3%	44.1*	98.7*	-42.0%
COc1ccc(N2CC(C(=O)Nc3nnc(SCc4ccccn4)s3)CC2=O)cc1 (centres undefined)	?	4.4%	19.8*	-2.1	-23.1%
COc1ccccc1CNC(=O)[C@H](C)NC(=O)C1CCN(C(=O)[C@@H]2CCCN2C(=O)OC(C)(C)C)CC1	?	-13.6%	-2.7	-2.4	?
CCNC(=O)COc1ccc(C=O)cc1OC	-19.7%	-0.9%	8.5	4.8	13.5%
Cc1nn(-c2ccccc2)c2sc(-c3nnc(SCC(=O)O)o3)cc12	?	1.9%	-2.7	-9.2	.
CCn1ncc(/C=C/C(=O)c2ccccc2)c1C	-29.1%	0.7%	45.3*	+	497.7%
Cc1cc(C(C)(C)C)cc(C)c1CCNC(=O)c1c(C)noc1C	8.28µM*	.	.	.	13.1µM*
O=C(COC(=O)c1ccco1)Nc1ccc(N2CCOCC2)cc1	3.6%	.	.	.	31.1%
CC1CC(C)(C)CC2(C1)NC(=O)N(CC(=O)NCc1ccccc1F)C2=O (centres undefined)	?	.	.	.	-2.1%
Cc1cc(Nc2nc3ccccc3[nH]c2=O)n(-c2ccccc2)n1	0.8%[5.75 µM]	3.8%	-1.3	-20.4	?
CCCCn1cnc2c(sc3nc4c(cc32)CSC(C)(C)C4)c1=O	218.0%	4.2%	77.9*	55.1*	150.1%
CN(C)c1cccc(C(=O)NNC(=S)NC2CC3CCC2C3)c1 (centres undefined)	97.4%	.	31.5*	55.6*	21.1%
CCOC(=O)C(C)Sc1nnc(NC(=O)c2ccc(C)c([N+](=O)[O-])c2)s1 (centres undefined)	14.7µM*	-23.9%	-4.5	-13.8	-2.6%
Cc1cc([N+](=O)[O-])ccc1NC(=S)NC1CCCC1	61.9%	8.8%	-3.6	-13.9	-7.5%
N#C/C=C(/N)N1CCN(c2ccc(Cl)c(Cl)c2)CC1	46.0%	-2.9%	3.1	-1.6	7.0%
COC(=O)c1cc(OC)c(OC)cc1NC(=O)Nc1ccc(OC)cc1	-0.9%	2.5%	-3.9	-8.3	.
O=C(/C=C/c1ccccc1Cl)NCc1ccccc1	17.9%	-5.0%	29.0*	51.4*	18.4%
COc1ccc(/C=C/C(=O)c2ccc(O)cc2)cc1	116.5%	-38.7%	37.4*	63.6*	201.5%
CCCCOc1ccc(S(=O)(=O)NCc2csc(C)n2)cc1	10.4µM*	-1.2%	-2.3	-4.6	-7.6%
CCC(=O)Oc1ccc(-c2nc(-c3cccnc3)no2)cc1	212.3%	-53.2%	21.5*	32.0*	145.8%
CCOC(=O)c1cc(-c2ccccc2)nc2nc(N(CC)CC)sc12	11.7µM*	18.2%	-1.1	2.6	9.28µM*
Cc1ccc2oc3c(c(=O)c2c1)C(c1cccc(Cl)c1)N(CCCN1CCOCC1)C3=O (centres undefined)	?	-6.5%	-2.8	-4.2	2.62µM*
COc1ccc(-c2cc(C(=O)N3CCN(c4ccccc4F)CC3)c3ccccc3n2)c(OC)c1	-12.3%	15.0%	4.6	-5.9	?
CC1CCN(C(=O)c2cc3ccccc3o2)CC1	?	-7.9%	55.6*	76.3*	109.6%
COc1ccc(-c2ccc(OC)c(C3C4C=CCC(C)C4C(=O)N3Cc3ccccc3)c2)cc1OC (centres undefined)	.	.	4.7	-3.2	.
SMILES	Pf growth 96h	NS1 inh	CHX counter	Shiga toxin inh	Pf growth 48h
Cc1cc(C)nc(SCC(=O)c2ccc(F)cc2F)n1	15.4%	1.2%	20.0*	.	?
CC(CCC(=O)O)C1CC[C@@]2(C)C3C(=O)CC4C(C)(C)C(O)CC[C@]4(C)C3C(=O)C[C@]12C (some centres undefined)	-6.2%	18.8%	-2.2	-3.9	50.8%
O=C(O)C1CC(=O)N(CCc2ccc(F)cc2)C1 (centres undefined)	6.0%	14.7%	0.9	-3.5	-2.4%
Cc1ccc(NCCC(=O)c2cccs2)cc1	-20.0%	.	45.8*	80.4*	33.5%
Cc1nc2ccc(C(=O)Nc3ccccc3Cl)cc2s1	?	-36.6%	50.2*	117.9*	16.0%
CCN(C(=O)CCNC(=O)Cn1cnc2ccccc2c1=O)c1ccccc1F	?	4.3%	3.7	-10.2	22.6%
Nc1nnc(SCC(=O)NNC(=O)c2ccc([N+](=O)[O-])cc2)s1	-13.0%	.	.	.	21.6%
Cc1ccccc1C(=O)OCC(=O)N(C)c1ccccc1	41.8%	-32.0%	24.4*	31.1	-1.8%
Cc1onc(-c2ccccc2Cl)c1C(=O)OCN1C(=O)c2ccccc2C1=O	13.1µM*	-56.5%	-0.7	-2.4	11.7%
S=C(NC1CCCCC1)N1CCN(C2CCCCC2)CC1	0.0%	3.7%	14.4	13.4	-20.8%
O=C(Nc1ccccc1)C1=C[C@H](C2CC2)C[C@H](OCCCCO)O1	0.1%	-0.6%	28.0*	104.3*	5.1%
CN1Cc2c(N3CCOCC3)nc3sc(C(=O)c4ccc(Br)cc4)c(N)c3c2CC1(C)C	9.28µM*	0.6%	-2.0	-18.5	4.15µM*
COc1ccc(N2CCN(S(=O)(=O)CCNC(=O)c3ccc(Br)o3)CC2)cc1	?	0.0%	7.6	-6.5	7.2%
Cc1cc2oc(C(=O)Nc3ccc(S(=O)(=O)Nc4ncccn4)cc3)cc(=O)c2cc1Cl	2.2%	4.4%	-2.5	-7.0	27.9%
CC(=O)Nc1sc2c(c1C(c1ccc(Cl)cc1)N1CCOCC1)CCCC2 (centres undefined)	1.31µM*	19.3%	-6.5	-17.2	.
CN(c1ccccc1)S(=O)(=O)c1ccc(NC(=O)c2cccs2)cc1	-5.9%	-0.5%	2.3	2.9	?
CN(CCCNC(=O)c1ccc(CS(=O)c2ccc(Br)cc2)o1)Cc1ccccc1 (centres undefined)	?	-1.8%	-8.2	-7.1	-19.8%
Cc1ccccc1C(=O)NNC(=O)c1cccc(Br)c1	8.6%	-7.2%	4.6	.	28.6%
CCCCOc1ccc(CNC(=S)N/N=C/c2ccc(OC)c(OC)c2)cc1	4.65µM*	29.5%	18.2	24.3	.
O=C(Cn1cncc1-c1ccc([N+](=O)[O-])cc1)Nc1ccccc1F	59.0%	20.7%	13.0	-2.0	30.4%
O=C(N/N=C/c1ccc2nccnc2c1)c1ccccc1O	70.8%	-1.3%	15.5*	24.4	95.0%
COc1cc(C(=O)NCCCC2CCCC2)ccc1OC1CCN(C(C)=O)CC1	?	-0.2%	-4.5	-4.1	?

Screens deposited in PubChem BioAssay by National Center for Advancing Translational Sciences (NCATS).
